Results filed as inconclusive are left out. The source made the active and inactive calls. Unless noted, the call rests on the fitted dose curve; in most records, active means well fitted curve in the direction sought with a large enough effect in the repeat runs; inconclusive means weak or mixed curves; inactive means no such curve, though single readings can be large; an effect the other way counts as inactive or inconclusive.
Tests used:
[1] = qHTS assay to identify small molecule antagonists of the thyroid receptor (TR) signaling pathway (AID 743065); conditions: GH3.TRE-Luc, T3-stimulated luciferase inhibition, 23.5 h; series mostly up to 70.3 µM; further: nearly all actives have a fitted effect of over 55% in size
In short: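 GH3.TRE-Luc rat pituitary cells carrying two TR response elements driving luciferase were plated for 4 h, given compound plus 1 nM T3 (final), and incubated 23.5 h at 37 C. ONE-Glo luminescence measured reporter inhibition; CellTiter-Fluor fluorescence tracked cytotoxicity.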

[2] = system: thyroid hormone receptor (rat, GH3 cells); assay: qHTS assay to identify small molecule agonists of the thyroid receptor (TR) signaling pathway (AID 743066; calls by dose curve); conditions: GH3.TRE-Luc cells, TR agonist luciferase, 24 h; series mostly up to 83.9 µM
[3] = biological target: Estrogen receptor (Homo sapiens) (UniProt P03372); assay: qHTS assay to identify small molecule antagonists of the estrogen receptor alpha (ER-alpha) signaling pathway (AID 743069; active means well fitted curve in the direction sought with a large enough effect in the signal ratio in the repeat runs, not every such curve was filed as active; the % refers to the signal ratio); conditions: HEK293 ER-alpha-UAS-bla, beta-lactamase ratio, antagonist mode; series mostly up to 69.4 µM
Estrogen receptor (Homo sapiens), sequence (P03372 whole entry, looked up): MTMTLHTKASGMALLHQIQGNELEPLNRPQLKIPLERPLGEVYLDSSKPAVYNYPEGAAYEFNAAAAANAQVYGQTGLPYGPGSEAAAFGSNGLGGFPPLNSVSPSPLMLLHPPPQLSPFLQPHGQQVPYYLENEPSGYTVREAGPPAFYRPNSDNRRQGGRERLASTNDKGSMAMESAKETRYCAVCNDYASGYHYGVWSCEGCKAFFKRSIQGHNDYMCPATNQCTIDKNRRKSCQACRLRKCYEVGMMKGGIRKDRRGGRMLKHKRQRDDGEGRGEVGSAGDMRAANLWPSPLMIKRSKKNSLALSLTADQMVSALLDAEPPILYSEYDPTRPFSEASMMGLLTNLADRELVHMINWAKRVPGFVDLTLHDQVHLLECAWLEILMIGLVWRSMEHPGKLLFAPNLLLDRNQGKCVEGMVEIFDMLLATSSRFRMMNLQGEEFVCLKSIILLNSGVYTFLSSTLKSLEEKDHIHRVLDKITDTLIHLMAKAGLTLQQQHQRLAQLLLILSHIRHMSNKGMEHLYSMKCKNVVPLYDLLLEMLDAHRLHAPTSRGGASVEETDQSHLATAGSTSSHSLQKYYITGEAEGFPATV
In short: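 Screening used a UAS-driven beta-lactamase reporter integrated into HEK293 cells expressing ER-alpha, stimulated with 17beta-estradiol alongside test compounds over 18 hr at 37C; signal came from LiveBLAzer B/G FRET fluorescence.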

[4] = qHTS assay to identify small molecule antagonists of the estrogen receptor alpha (ER-alpha) signaling pathway - cell viability counter screen (AID 743074; calls by dose curve; further: nearly all actives have a fitted effect of over 45% in size); conditions: ERalpha-bla HEK293 viability, CellTiter-Glo luminescence, 18 h; series mostly up to 69.4 µM
[5] = biological target: Estrogen receptor (Homo sapiens) (UniProt P03372); assay: qHTS assay to identify small molecule agonists of the estrogen receptor alpha (ER-alpha) signaling pathway (AID 743075; calls by dose curve); conditions: HEK293 ER-alpha-UAS-bla, beta-lactamase FRET ratio, 18 h; series mostly up to 70.1 µM
[6] = biological target: Estrogen receptor (Homo sapiens) (UniProt P03372); assay: qHTS assay to identify small molecule agonists of the estrogen receptor alpha (ER-alpha) signaling pathway using the BG1 cell line (AID 743079); conditions: BG1Luc4E2 cells, ERE-luciferase agonist, 22 h; series mostly up to 70.3 µM; further: nearly all actives have a fitted effect of over 20% in size
[7] = qHTS assay to identify small molecule antagonists of the estrogen receptor alpha (ER-alpha) signaling pathway using the BG1 cell line (AID 743080; calls by dose curve;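 further: BG1 cells stimulated with 17beta-estradiol alongside compound; nearly all actives have a fitted effect of over 25% in size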); conditions: BG1Luc4E2 ERE-luciferase antagonist mode, luminescence; series mostly up to 70.3 µM
In short: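 Readout is ONE-Glo luminescence, taken 30 min at room temperature after reagent addition, preceded by a CellTiter-Fluor viability read; BG1-Luc-4E2 cells had received compound and 17beta-estradiol for 21.5 h at 37 C.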

[8] = qHTS assay to identify small molecule antagonists of the estrogen receptor alpha (ER-alpha) signaling pathway using the BG1 cell line - cell viability counter screen (AID 743081); conditions: BG1Luc4E2 viability, CellTiter-Fluor, 22 h; series mostly up to 70.3 µM;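 further: compound given together with 17beta-estradiol as the ER stimulus; nearly all actives have a fitted effect of over 45% in size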
[9] = biological target: Aromatase (Homo sapiens) (UniProt P11511); assay: qHTS assay to identify aromatase inhibitors (AID 743083); conditions: MCF-7 aro ERE, testosterone-driven ERE luciferase, 24 h; series mostly up to 70.3 µM; further: nearly all actives have a fitted effect of over 55% in size
Aromatase (Homo sapiens), sequence (P11511 whole entry, looked up): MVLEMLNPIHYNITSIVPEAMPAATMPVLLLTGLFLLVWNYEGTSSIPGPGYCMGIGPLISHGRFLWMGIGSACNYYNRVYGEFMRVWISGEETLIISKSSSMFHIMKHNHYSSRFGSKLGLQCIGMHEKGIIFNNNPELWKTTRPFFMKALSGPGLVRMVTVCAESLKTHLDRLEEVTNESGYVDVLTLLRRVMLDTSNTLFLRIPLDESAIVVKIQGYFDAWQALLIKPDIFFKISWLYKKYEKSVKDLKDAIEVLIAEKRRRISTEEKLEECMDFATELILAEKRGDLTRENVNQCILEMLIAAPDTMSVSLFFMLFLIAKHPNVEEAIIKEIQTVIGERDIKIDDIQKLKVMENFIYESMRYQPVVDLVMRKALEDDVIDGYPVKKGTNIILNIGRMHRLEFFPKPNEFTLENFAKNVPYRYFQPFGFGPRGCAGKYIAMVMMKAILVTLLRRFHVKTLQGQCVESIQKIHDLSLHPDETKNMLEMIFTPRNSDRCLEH

[10] = qHTS assay to identify aromatase inhibitors - cell viability counter screen (AID 743084); conditions: MCF-7 aro ERE viability, CellTiter-Fluor, 24 h; series mostly up to 70.3 µM;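 further: cells stimulated with testosterone during compound exposure; nearly all actives have a fitted effect of over 55% in size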
[11] = biological target: Aryl hydrocarbon receptor (Homo sapiens) (UniProt P35869); assay: qHTS assay to identify small molecule that activate the aryl hydrocarbon receptor (AhR) signaling pathway (AID 743085); conditions: HepG2 AhR-luc (HG2L7.5c1), luciferase, 24 h; series mostly up to 70.3 µM;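 further: HG2L7.5c1 human HepG2 liver cells with stably integrated DRE-driven firefly reporter; nearly all actives have a fitted effect of over 15% in size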
Aryl hydrocarbon receptor (Homo sapiens), sequence (P35869 whole entry, looked up): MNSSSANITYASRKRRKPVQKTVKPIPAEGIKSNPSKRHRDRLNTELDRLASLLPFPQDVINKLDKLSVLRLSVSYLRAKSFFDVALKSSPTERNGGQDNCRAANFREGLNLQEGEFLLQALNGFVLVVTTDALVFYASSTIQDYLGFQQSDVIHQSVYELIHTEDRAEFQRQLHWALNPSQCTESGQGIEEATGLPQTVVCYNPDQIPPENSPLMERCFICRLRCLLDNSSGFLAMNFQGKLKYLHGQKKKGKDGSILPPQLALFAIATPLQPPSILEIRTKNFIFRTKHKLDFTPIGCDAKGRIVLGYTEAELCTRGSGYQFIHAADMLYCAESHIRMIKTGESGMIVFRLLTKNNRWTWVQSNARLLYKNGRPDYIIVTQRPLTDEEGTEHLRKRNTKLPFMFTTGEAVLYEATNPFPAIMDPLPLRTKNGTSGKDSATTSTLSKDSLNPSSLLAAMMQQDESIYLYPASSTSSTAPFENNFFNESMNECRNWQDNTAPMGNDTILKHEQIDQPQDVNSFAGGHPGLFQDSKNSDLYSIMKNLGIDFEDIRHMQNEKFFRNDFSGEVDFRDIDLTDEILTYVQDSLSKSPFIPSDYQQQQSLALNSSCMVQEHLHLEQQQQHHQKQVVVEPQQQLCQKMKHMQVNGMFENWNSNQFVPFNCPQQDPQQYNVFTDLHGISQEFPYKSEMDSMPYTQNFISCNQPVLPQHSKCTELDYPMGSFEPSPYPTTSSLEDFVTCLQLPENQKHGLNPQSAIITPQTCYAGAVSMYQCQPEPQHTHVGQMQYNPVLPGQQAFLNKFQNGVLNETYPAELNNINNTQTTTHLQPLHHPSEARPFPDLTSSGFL
In short: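 Luminescence read-out: ONE-Glo reagent, 30 min at room temperature, in HG2L7.5c1 HepG2 reporter cells treated 24 h at 37C. Viability was measured beforehand by CellTiter-Fluor fluorescence after 30 min at 37C.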

[12] = qHTS assay to identify small molecule that activate the aryl hydrocarbon receptor (AhR) signaling pathway - cell viability counter screen (AID 743086); conditions: HepG2-AhR-luc viability, CellTiter-Fluor, 24 h; series mostly up to 70.3 µM;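 further: HepG2 liver cells carrying the AhR DRE luciferase reporter; nearly all actives have a fitted effect of over 45% in size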
In short: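 HepG2-AhR-luc (HG2L7.5c1) cells, 4000/well, were preincubated 5 h at 37C, exposed to compound in qHTS format for 24 hr at 37C, then given CellTiter-Fluor for 30 min; viability was read as fluorescence in the reporter wells.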

[13] = biological target: Peroxisome proliferator-activated receptor gamma (Homo sapiens) (UniProt P37231); assay: qHTS assay to identify small molecule agonists of the peroxisome proliferator-activated receptor gamma (PPARg) signaling pathway (AID 743094; active means well fitted activation curve with a large enough effect in the signal ratio in the repeat runs, not every such curve was filed as active; the % refers to the signal ratio); conditions: HEK293H PPARg-UAS-bla, beta-lactamase FRET ratio, 17 h; series mostly up to 57 µM
Peroxisome proliferator-activated receptor gamma (Homo sapiens), sequence (P37231 whole entry, looked up): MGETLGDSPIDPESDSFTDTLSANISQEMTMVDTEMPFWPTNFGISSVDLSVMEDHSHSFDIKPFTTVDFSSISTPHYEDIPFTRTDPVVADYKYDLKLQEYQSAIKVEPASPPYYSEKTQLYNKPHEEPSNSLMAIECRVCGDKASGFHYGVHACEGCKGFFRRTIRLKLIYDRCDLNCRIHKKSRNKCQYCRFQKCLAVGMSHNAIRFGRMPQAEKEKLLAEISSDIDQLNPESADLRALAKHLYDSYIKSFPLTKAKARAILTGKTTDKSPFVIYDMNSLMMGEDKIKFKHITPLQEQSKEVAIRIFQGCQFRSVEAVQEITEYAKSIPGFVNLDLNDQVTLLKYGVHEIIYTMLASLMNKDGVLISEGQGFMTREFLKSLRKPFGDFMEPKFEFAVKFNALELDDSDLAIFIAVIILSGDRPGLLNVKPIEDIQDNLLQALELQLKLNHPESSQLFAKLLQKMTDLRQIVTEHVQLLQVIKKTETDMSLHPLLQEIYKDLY
In short: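 Reporter activation was scored by fluorescence of cleaved LiveBLAzer B/G substrate (1 h, room temperature) in PPARg-bla HEK293H cells previously treated 17 h at 37C with DMSO-dissolved compounds.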

[14] = qHTS assay to identify small molecule antagonists of the peroxisome proliferator-activated receptor gamma (PPARg) signaling pathway - cell viability counter screen (AID 743194); conditions: PPARg-bla HEK293H viability, CellTiter-Glo luminescence, 17 h, co-treated with 50 nM rosiglitazone; series mostly up to 62.6 µM; further: nearly all actives have a fitted effect of over 55% in size; further: potency means the concentration at half of the fitted maximal effect
In short: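 PPARg-UAS-bla HEK293H cells were plated, rested 5 h at 37 C, then treated with compounds plus rosiglitazone (50 nM final) for 17 h at 37 C; viability was then read by CellTiter-Glo luminescence after 30 min at room temperature.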

[15] = qHTS assay for small molecule activators of the heat shock response signaling pathway - cell viability counter screen (AID 743209); conditions: HSE-bla HeLa viability, CellTiter-Glo luminescence, 5 h; series mostly up to 62.6 µM; further: nearly all actives have a fitted effect of over 50% in size
In short: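 Viability of HSE-bla HeLa cells is measured with CellTiter-Glo in the wells already used for the reporter read. Compound exposure lasts 5 h at 37 C, and luminescence is read after 30 min at room temperature.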

[16] = qHTS assay to identify small molecule agonists of the peroxisome proliferator-activated receptor delta (PPARd) signaling pathway - cell viability counter screen (AID 743211); conditions: PPARd-bla HEK293H viability, CellTiter-Glo luminescence, 17 h; series mostly up to 62.6 µM; further: nearly all actives have a fitted effect of over 55% in size
In short: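 Read-out: CellTiter-Glo luminescence, 30 min RT, measured in the same wells as the beta-lactamase reporter. Cells: GeneBLAzer PPAR delta UAS-bla HEK293H, 3000 cells/well, compound exposure 17 h at 37C.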

[17] = biological target: Peroxisome proliferator-activated receptor gamma (Homo sapiens) (UniProt P37231); assay: qHTS assay to identify small molecule antagonists of the peroxisome proliferator-activated receptor gamma (PPARg) signaling pathway (AID 743191; calls by dose curve; further: nearly all actives have a fitted effect of over 30% in size); conditions: HEK293H PPARg-UAS-bla, beta-lactamase ratio, antagonist, 17 h; series mostly up to 62.6 µM
In short: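 GeneBLAzer PPARg UAS-bla HEK293H cells carrying a UAS-driven beta-lactamase reporter were plated at 3000 cells/well, preincubated 5 h at 37C, then given compound for 17 h at 37C; LiveBLAzer B/G FRET substrate was read after 1 h at room temperature.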

[18] = qHTS assay for small molecule agonists of the antioxidant response element (ARE) signaling pathway (AID 743202; active means well fitted activation curve with a large enough effect in the signal ratio in the repeat runs, not every such curve was filed as active; the % refers to the signal ratio; further: potency means the concentration at half of the fitted maximal effect); conditions: HepG2 ARE-bla reporter, beta-lactamase FRET, 16 h; series mostly up to 73.3 µM
In short: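 Steps: seed ARE-bla HepG2 cells (2,000/well); incubate 5 h at 37 C; add compounds by pin tool; incubate 16 h at 37 C; add FRET substrate; read fluorescence after 2 h at RT.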

[19] = qHTS assay for small molecule agonists of the antioxidant response element (ARE) signaling pathway - cell viability counter screen (AID 743203; calls by dose curve; further: nearly all actives have a fitted effect of over 55% in size; further: potency means the concentration at half of the fitted maximal effect); conditions: ARE-bla HepG2 viability, CellTiter-Glo luminescence, 16 h; series mostly up to 73.3 µM
In short: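 Viability counter screen: stably transfected ARE-bla HepG2 line, 16 hrs compound exposure at 37C/5% CO2, ATP-based CellTiter-Glo luminescence measured in the reporter wells.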

[20] = qHTS assay for small molecule activators of the heat shock response signaling pathway (AID 743210; active means well fitted activation curve with a large enough effect in the signal ratio in the repeat runs, with a control signal flat, not every such curve was filed as active; the % refers to the signal ratio;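 further: HeLa cells with beta-lactamase reporter driven by heat shock elements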); conditions: HeLa HSE-bla reporter, beta-lactamase ratio, 5 h; series mostly up to 62.6 µM
In short: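 Activation of heat shock element-controlled beta-lactamase expression is measured in HeLa cells by LiveBLAzer FRET fluorescence, with compound exposure lasting 5 h at 37 C and substrate loading 2.5 h at room temperature.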

Measured: Potency

CCCCCCCCCCOC(=O)c1ccccc1C(=O)OCCCCCCCC
not listed: [17] | [18] | [19] | [20]
inactive: all other assays above

CCCCCc1ccc(Cl)cc1
not listed: [13]
inactive: all other assays above

CCCCC(CC)COC(=O)CCCCC(=O)OCc1ccccc1 (stereo unspecified)
not listed: [17]
inactive: all other assays above

CCC(=O)OC(=O)CC
not listed: [17] | [18] | [19]
inactive: all other assays above

C=CC(C)(CCC=C(C)C)OC=O (stereo unspecified)
not listed: [18]
inactive: all other assays above

O[C@@H]([C@H](O)[C@H](O)CBr)[C@H](O)CBr
inactive: all assays above

CC(C(=O)O)c1ccc2c(c1)[nH]c1ccc(Cl)cc12 (stereo unspecified)
not listed: [17] | [18]
inactive: all other assays above

CC(=O)OCC=C(C)C
not listed: [18] | [19]
inactive: all other assays above

COC(C)=O
not listed: [17] | [19]
inactive: all other assays above

CCCCOC(=O)CO
inactive: all assays above

CCCC1CCC(=O)CC1
not listed: [14]
inactive: all other assays above

[Cl][Pt-2]([Cl])([Cl])[Cl]
active: [18] 48.8 µM
not listed: [13] | [20]
inactive: all other assays above

O=C(O)c1ccc2cc(C(=O)O)ccc2c1
not listed: [19]
inactive: all other assays above

CCCCC(CC)CN1CN(CC(CC)CCCC)CC(C)(N)C1 (stereo unspecified)
active: [14] 29.8 µM | [19] 18.8 µM
not listed: [17] | [18] | [20]
inactive: all other assays above

Cc1ccc(C(C)C)cc2c(C)ccc1-2
not listed: [18]
inactive: all other assays above

— PubChem BioAssay (Tox21)
